# Results taken from PubChem BioAssay (Tox21).
# Values joined by “and” are separate entries in the source; they are usually repeats but may differ in a detail not shown here. Equal entries are not always repeated. Inconclusive results are not listed. Where a call stands in place of a potency, no number is given. Some compounds were tested as several samples or in several runs, with calls that do not always agree. Active and inactive are the calls of the source. The call rests on the fitted dose curve.
# Target: Acetylcholinesterase (Homo sapiens) (UniProt P22303)
# Assay: Acetylcholinesterase (AChE) small molecule antagonists: colormetric cell-based qHTS assay (AID 1347395); further: nearly all actives have a fitted effect of over 30% in size
# Conditions: SH-SY5Y cells AChE activity, colorimetric (Ellman); series mostly up to 115 µM
# Description: National Center for Advancing Translational Sciences [NCATS]
# Division of Preclinical Innovation [DPI]
# U.S. Environmental Protection Agency [EPA]
# National Institutes of Environmental Health Sciences [NIEHS]
# National Toxicology Program [NTP]
# U.S. Food and Drug Administration [FDA]
# Acetylcholinesterase (AChE) is the primary cholinesterase in the body that hydrolyzes a key neurotransmitter, acetylcholine. Inhibition of AChE activity can lead to neurotoxicity. The known inhibitors include organophosphorous pesticides (OP), chemical warfare agents, drugs, and various phytochemicals.
# A homogenous cell-based assay using the Amplite Colormetric acetylcholinesterase assay kit (AAT Bioquest, Sunnyvale, CA) was used to evaluate the chemicals in the Tox21 10K library that inhibit AChE activity. The assay uses 5, 5-dithiobis-(2-nitrobenzoic acid) (DTNB) to quantify the thiocholine produced from the hydrolysis of acetylthiocholine by AChE from the SH-SY5Y cells.
# Tox21 Assay Protocol Summary:
# For the cell-based AChE assay, 2,000 SH-SY5Y cells in 4 uL/well were dispensed into black, clear-bottom 1536-well plates using a Multidrop Combi dispenser (Thermo Scientific, MA). The assay plates were incubated overnight at 37 C to allow cells to attach to the wells, followed by the transfer of 23 nL of compound or DMSO (vehicle control) by a Pintool Station (Wako Automation, CA). The plates were incubated for 30 min at 37 C and 5% CO2, followed by the addition of 4 uL of detection cocktail solution (DTNB, acetylthiocholine) into each well using a Flying Reagent Dispenser (Beckman Coulter, CA) and then 90 min incubation at 37 C.
# Potency means the concentration at half of the fitted maximal effect.
# Acetylcholinesterase (Homo sapiens), sequence (P22303 whole entry, looked up): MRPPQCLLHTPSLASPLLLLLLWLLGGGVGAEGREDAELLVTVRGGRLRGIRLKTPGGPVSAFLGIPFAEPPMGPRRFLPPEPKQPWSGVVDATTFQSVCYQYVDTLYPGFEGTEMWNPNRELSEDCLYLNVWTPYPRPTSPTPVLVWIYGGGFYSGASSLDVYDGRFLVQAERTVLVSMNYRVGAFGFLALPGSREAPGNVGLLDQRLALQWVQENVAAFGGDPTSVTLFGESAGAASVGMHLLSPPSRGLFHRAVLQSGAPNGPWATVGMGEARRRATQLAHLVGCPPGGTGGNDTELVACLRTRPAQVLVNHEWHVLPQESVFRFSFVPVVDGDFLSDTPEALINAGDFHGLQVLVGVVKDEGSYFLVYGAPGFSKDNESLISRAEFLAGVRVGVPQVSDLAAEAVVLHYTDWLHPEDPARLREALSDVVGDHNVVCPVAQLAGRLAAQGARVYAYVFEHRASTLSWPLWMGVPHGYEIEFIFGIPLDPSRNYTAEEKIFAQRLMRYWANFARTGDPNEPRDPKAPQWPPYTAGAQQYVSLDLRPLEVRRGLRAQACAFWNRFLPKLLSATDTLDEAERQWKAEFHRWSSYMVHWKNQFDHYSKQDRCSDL
row,SMILES,Potency
1,c1cc2c3c(cccc3c1)CC2,36.5 µM (active) and inactive
2,O=S(=O)(c1ccc(Cl)cc1)c1cc(Cl)c(Cl)cc1Cl,inactive
3,CN(C)CCO,inactive
4,CC(C)NC(=O)N1CC(=O)N(c2cc(Cl)cc(Cl)c2)C1=O,inactive
5,NCCc1ccc(O)cc1,62.8 µM (active) and inactive
6,ClCc1cccnc1,inactive
7,C=CCO,inactive
8,COC(=O)c1ccccc1C(=O)OC,inactive
9,c1ccc2c(c1)Oc1ccccc1O2,inactive
10,c1ccc(-c2ccccc2)cc1,inactive
11,C#CC(C)(C)NC(=O)c1cc(Cl)cc(Cl)c1,inactive
12,Cc1ccc(N)cc1N,inactive
13,BrCCBr,inactive
14,CC(C)(C)OOC(C)(C)C,inactive
15,O=NN1CCCC1,13.2 µM (active) and inactive
16,Cc1cccc([N+](=O)[O-])c1,inactive
17,CCNc1nc(NC(C)C)nc(SC)n1,inactive
18,OCCN(CCO)CCO,inactive
19,COC(=O)c1ccccc1N,inactive
20,O=[N+]([O-])c1ccccc1,inactive

row,SMILES,Potency
1,CC1C=[C-]C=C1.[C-]#[O+].[C-]#[O+].[C-]#[O+].[Mn],inactive
2,Clc1cccc(Cl)c1Cl,inactive
3,Cc1cc(-c2cc(C)c(N)c(C)c2)cc(C)c1N,inactive
4,CCNc1nc(NC(C)(C)C)nc(SC)n1,inactive
5,CC(C#N)CCC#N (stereo not given),inactive
6,CC(Oc1ccc(Cl)cc1Cl)C(=O)O (stereo not given),inactive
7,CCC12COCN1COC2,inactive
8,CCCN(CCC)c1c([N+](=O)[O-])cc(C(F)(F)F)cc1[N+](=O)[O-],inactive
9,Nc1ccccc1C(=O)O,inactive
10,CCc1cccc(C)c1N(C(=O)CCl)C(C)COC (stereo not given),inactive
11,CC(C)C1(C)N=C(c2nc3ccccc3cc2C(=O)O)NC1=O (stereo not given),inactive
12,O=NN1CCCCCCC1,inactive
13,Cc1[nH]c(=O)n(C(C)(C)C)c(=O)c1Cl,inactive
14,CCCCN(CCCC)SN(C)C(=O)Oc1cccc2c1OC(C)(C)C2,809 nM (active) and 159 nM (active)
15,CCC[N+](=O)[O-],inactive
16,c1ccc(OP(Oc2ccccc2)Oc2ccccc2)cc1,inactive
17,CCN(CC)CCO,inactive
18,C[C@]12CC[C@H]3[C@@H](CC[C@@]45O[C@@H]4C(O)=C(C#N)C[C@]35C)[C@@H]1CC[C@@H]2O,inactive
19,Clc1ccccc1Cl,inactive
20,Nc1ccc(Oc2ccc(N)cc2)cc1,inactive
